From a collection of fitness landscapes (doi:10.1016/j.celrep.2020.107928)
Whole data set: some 81,000 sequences, median “one-hybrid fitness for binding parS DNA” near -0.17, cut for the highest 2% near 0.51. Many of the other results were omitted from the sample, so the highest values are more common in it than they were.

B1: Caulobacter ParB omega fusion; a variant is named by its letters at X, in order, B8GW30 (parent)
chain: MESVVVGEPGMSEGRRGLGRGLSALLGEVDAAPAQAPGEQLGGSREAPIEILQRNPDQPRRTFREEDLEDLSNSIREKGVLQPILVRPSPDTAGEYQIVAGERAWRAAQRAGLKTVPIMVRELDDLAVLEIGIIENVQRADLNVLEEALSYKVLMEKFERTQENIAQTIGKSXSHVANXMRLLXLPDEVQSYLVSGELTAXHARAIAAAADPVALAKQIIEGGLSVRETEALARKAPNLSAGKSKGGRPPRVKDTDTQALESDLSSVLGLDVSIDHRGSTGTLTITYATLEQLDDLCNRLTRGI

Variants of: B1
Experiment: one-hybrid fitness for binding parS DNA (scaled: cognate 1, non-cognate 0); higher = stronger binding
Conditions: with parS DNA site
Procedure, shortened: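 On M9-minus-histidine containing 0.1 mM IPTG and 5 mM 3-AT, E. coli USO cells with a HIS3 reporter, site 19 bp from the promoter, grew 48 hours at 37°C to select Caulobacter ParB libraries randomised at four specificity codons. Plasmids from before and after were Illumina-sequenced, with three replicate libraries pooled and variants under 10 reads left out. Fitness is the log change in variant-to-wild-type read ratio, rescaled against cognate and non-cognate.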

| Variant | one-hybrid fitness for binding parS DNA |
| --- | --- |
| RHRH | 0.232 |
| RHSQ | ≤ 0.2 |
| RHSR | ≤ 0.2 |
| KVHG | ≤ 0.2 |
| IAKA | ≤ 0.2 |
| MESK | ≤ 0.2 |
| TRMT | ≤ 0.2 |
| GQVV | ≤ 0.2 |
| AIVR | ≤ 0.2 |
| KQMS | ≤ 0.2 |
| GWHV | ≤ 0.2 |
| VEGN | ≤ 0.2 |
| TSSY | ≤ 0.2 |
| RDNA | ≤ 0.2 |
| NLNA | ≤ 0.2 |
| DLDA | ≤ 0.2 |
| DLYA | ≤ 0.2 |
| NLCA | ≤ 0.2 |
| DLCA | ≤ 0.2 |
| RLCA | 0.609 |
| ALYA | ≤ 0.2 |
| RLDA | 0.588 |
| RLNA | 0.62 |
| RLYA | 0.607 |

| Variant | one-hybrid fitness for binding parS DNA |
| --- | --- |
| ASVG | ≤ 0.2 |
| YGDG | ≤ 0.2 |
| VARP | ≤ 0.2 |
| TRNE | ≤ 0.2 |
| SERK | ≤ 0.2 |
| TYPS | ≤ 0.2 |
| QKME | ≤ 0.2 |
| QGRS | ≤ 0.2 |
| LGAW | ≤ 0.2 |
| LDKA | ≤ 0.2 |
| WVHI | ≤ 0.2 |
| DLRA | ≤ 0.2 |
| RLRA | 0.727 |
| NLRA | ≤ 0.2 |
| SEQC | ≤ 0.2 |
| TFQR | ≤ 0.2 |
| NICA | ≤ 0.2 |
| RIIA | 0.499 |
| RIYA | 0.613 |
| RICA | 0.525 |
| RILA | 0.576 |
| RISA | 0.608 |
| RIPA | 0.29 |
| NISA | ≤ 0.2 |

| Variant | one-hybrid fitness for binding parS DNA |
| --- | --- |
| HSNV | ≤ 0.2 |
| QGKW | ≤ 0.2 |
| YPTH | ≤ 0.2 |
| PDPT | ≤ 0.2 |
| YNHR | ≤ 0.2 |
| PMSC | ≤ 0.2 |
| NLLT | ≤ 0.2 |
| NQHT | ≤ 0.2 |
| WWRT | ≤ 0.2 |
| PCFG | ≤ 0.2 |
| YQHR | ≤ 0.2 |
| RIHA | 0.574 |
| RIQA | 0.576 |
| RIRA | 0.672 |
| RIEA | 0.451 |
| NIRA | ≤ 0.2 |
| RIGA | 0.661 |
| TSST | ≤ 0.2 |
| VTVI | ≤ 0.2 |
| IMSG | ≤ 0.2 |
| ENNW | ≤ 0.2 |
| TFVM | ≤ 0.2 |
| KSAC | ≤ 0.2 |
| DWTC | ≤ 0.2 |

| Variant | one-hybrid fitness for binding parS DNA |
| --- | --- |
| TPML | ≤ 0.2 |
| CISV | ≤ 0.2 |
| RIWA | 0.539 |
| THES | ≤ 0.2 |
| MCDC | ≤ 0.2 |
| NYQC | ≤ 0.2 |
| NSQY | ≤ 0.2 |
| HMPR | ≤ 0.2 |
| PPDT | ≤ 0.2 |
| ARRF | ≤ 0.2 |
| RQDG | 0.93 |
| RQHK | ≤ 0.2 |
| RQDH | ≤ 0.2 |
| RQWG | 0.877 |
| RQWM | 0.233 |
| RQRH | 0.249 |
| RQDD | ≤ 0.2 |
| RQRP | ≤ 0.2 |
| RQHG | 1.01 |
| RQHF | 0.231 |
| RQRG | 0.97 |
| RQWK | ≤ 0.2 |
| WATG | ≤ 0.2 |
| TFEV | ≤ 0.2 |

| Variant | one-hybrid fitness for binding parS DNA |
| --- | --- |
| KKQL | ≤ 0.2 |
| VEMW | 0.21 |
| SPRE | ≤ 0.2 |
| VHIS | ≤ 0.2 |
| HAND | ≤ 0.2 |
| MQAL | ≤ 0.2 |
| RQNF | 0.216 |
| RQQH | ≤ 0.2 |
| RQLG | 0.982 |
| RQNM | 0.325 |
| RQQG | 0.99 |
| RQLH | ≤ 0.2 |
| RQYG | 0.994 |
| RQQN | 0.469 |
| RQYH | ≤ 0.2 |
| RQNG | 1.01 |
| RQYD | ≤ 0.2 |
| RQLD | ≤ 0.2 |
| YEKG | ≤ 0.2 |
| MTTE | ≤ 0.2 |
| PMRC | ≤ 0.2 |
| TKTN | ≤ 0.2 |
| ESQE | ≤ 0.2 |
| PCYG | ≤ 0.2 |

| Variant | one-hybrid fitness for binding parS DNA |
| --- | --- |
| FVTS | ≤ 0.2 |
| VWVK | ≤ 0.2 |
| TAGS | ≤ 0.2 |
| QLHQ | ≤ 0.2 |
| GGAM | ≤ 0.2 |
| MKCT | ≤ 0.2 |
| RQSH | ≤ 0.2 |
| RQGG | 0.945 |
| RQSD | ≤ 0.2 |
| RQCY | 0.412 |
| RQCR | ≤ 0.2 |
| RQCG | 0.97 |
| RQGQ | ≤ 0.2 |
| RQSG | 0.984 |
| RQGF | 0.234 |
| NETE | ≤ 0.2 |
| YGVD | ≤ 0.2 |
| VVSY | ≤ 0.2 |
| LSGR | ≤ 0.2 |
